Experimental data taken from PubChem BioAssay.
Calls of active or inactive are those of the source.

Columns and labels:
[1] = optical density shifts of acrAB sulA E. coli – strain DRC41, OD650, 48 h, E. coli filamentation inducer project, primary screen (AID 1152); conditions: higher = more signal, called active from +8 up or from −8 down;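 further: E. coli MC1000 strain DRC41 lacking acrAB efflux pump and sulA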
[2] = probe aLefty1 binding on compound microarray – biochemical, small-molecule microarray, 635/667 nm fluorescence, primary screen (AID 1153); conditions: higher = more signal;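 further: score merges spot fluorescence with signal-to-noise ratio from the scanned slide images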
[3] = plasmodial surface anion channel blockers, osmotic lysis – cell-based, P. falciparum Indochina, OD700, 1 h, primary screen (AID 1154); conditions: P. falciparum Indochina infected RBC osmotic lysis, higher = more signal, called active from +8 up or from −8 down
[4] = plasmodial surface anion channel blockers, osmotic lysis – cell-based, P. falciparum Indochina, OD700, 2 h, primary screen (AID 1155);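 further: lysis reports solute entry through the parasite surface anion channel PSAC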; conditions: P. falciparum Indochina infected erythrocytes, higher = more signal, called active from +8 up or from −8 down
[5] = changes in parasitized red cell lysis, either direction – P. falciparum Indochina, OD700, 3 h, PSAC antagonist project, primary screen (AID 1156); conditions: P. falciparum-infected erythrocytes, osmotic lysis, higher = more signal, called active from +8 up or from −8 down
[6] = plasmodial surface anion channel blockers, osmotic lysis – cell-based, P. falciparum Indochina, OD700, 18 h, primary screen (AID 1157); conditions: P. falciparum Indochina infected erythrocytes, osmotic lysis OD700, 18 h; higher = more signal, called active from +8 up or from −8 down
[7] = S6 kinase pathway phospho-S6 level changes – cell-based, A549, cytoblot, luminescence, serum-stimulated, primary screen (AID 1158); conditions: 5 h, higher = more signal;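 further: serum-stimulated A549 lung adenocarcinoma cells; signal is phosphorylated S6 detected by cytoblot immunostaining with HRP secondary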
[8] = molecular target: NADPH oxidase 2 (Homo sapiens) (UniProt P04839); assay: compounds shifting NOX2 Amplex Red fluorescence – cell-based, HEK293-NOX2, PMA-stimulated, NOX inhibitor project, primary screen (AID 1159); conditions: 45 min, higher = more signal, called active from +8 up or from −8 down; further: test concentration not given here
[9] = molecular target: NADPH oxidase 4 (Homo sapiens) (UniProt Q9NPH5); assay: compounds shifting NOX4 Amplex Red fluorescence – cell-based, HEK293-NOX4, tetracycline-induced, NOX inhibitor project, primary screen (AID 1160); conditions: HEK293-NOX4, Amplex Red H2O2 fluorescence, 45 min; higher = more signal, called active from +8 up or from −8 down
[10] = molecular target: NADPH oxidase 5 (Homo sapiens) (UniProt Q96PH1); assay: compounds shifting NOX5 Amplex Red fluorescence – cell-based, HEK293-NOX5, NOX inhibitor project, primary screen (AID 1161); conditions: HEK293-NOX5, ionomycin, 45 min, higher = more signal
Sequence of NADPH oxidase 5 (Homo sapiens) (Q96PH1 whole entry, looked up): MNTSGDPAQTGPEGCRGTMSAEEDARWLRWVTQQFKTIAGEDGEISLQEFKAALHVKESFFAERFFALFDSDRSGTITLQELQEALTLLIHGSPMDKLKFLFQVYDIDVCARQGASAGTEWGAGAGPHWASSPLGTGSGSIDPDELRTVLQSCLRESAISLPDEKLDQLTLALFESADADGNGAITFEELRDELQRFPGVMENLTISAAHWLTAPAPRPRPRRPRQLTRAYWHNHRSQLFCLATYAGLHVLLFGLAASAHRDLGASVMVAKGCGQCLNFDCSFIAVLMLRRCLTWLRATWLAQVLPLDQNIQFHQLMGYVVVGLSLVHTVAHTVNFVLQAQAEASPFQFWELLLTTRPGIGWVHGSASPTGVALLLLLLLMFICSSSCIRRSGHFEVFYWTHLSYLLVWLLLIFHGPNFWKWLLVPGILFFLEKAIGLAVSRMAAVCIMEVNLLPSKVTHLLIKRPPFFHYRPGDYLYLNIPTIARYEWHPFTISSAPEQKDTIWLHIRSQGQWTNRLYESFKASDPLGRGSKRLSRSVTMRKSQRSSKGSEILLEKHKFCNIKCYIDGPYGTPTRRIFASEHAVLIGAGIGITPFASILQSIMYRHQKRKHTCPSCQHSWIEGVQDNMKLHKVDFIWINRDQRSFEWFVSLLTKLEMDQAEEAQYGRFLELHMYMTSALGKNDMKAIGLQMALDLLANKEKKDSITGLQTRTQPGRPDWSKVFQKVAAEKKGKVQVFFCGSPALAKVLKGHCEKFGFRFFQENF

Sequence of NADPH oxidase 2 (Homo sapiens) (P04839 whole entry, looked up): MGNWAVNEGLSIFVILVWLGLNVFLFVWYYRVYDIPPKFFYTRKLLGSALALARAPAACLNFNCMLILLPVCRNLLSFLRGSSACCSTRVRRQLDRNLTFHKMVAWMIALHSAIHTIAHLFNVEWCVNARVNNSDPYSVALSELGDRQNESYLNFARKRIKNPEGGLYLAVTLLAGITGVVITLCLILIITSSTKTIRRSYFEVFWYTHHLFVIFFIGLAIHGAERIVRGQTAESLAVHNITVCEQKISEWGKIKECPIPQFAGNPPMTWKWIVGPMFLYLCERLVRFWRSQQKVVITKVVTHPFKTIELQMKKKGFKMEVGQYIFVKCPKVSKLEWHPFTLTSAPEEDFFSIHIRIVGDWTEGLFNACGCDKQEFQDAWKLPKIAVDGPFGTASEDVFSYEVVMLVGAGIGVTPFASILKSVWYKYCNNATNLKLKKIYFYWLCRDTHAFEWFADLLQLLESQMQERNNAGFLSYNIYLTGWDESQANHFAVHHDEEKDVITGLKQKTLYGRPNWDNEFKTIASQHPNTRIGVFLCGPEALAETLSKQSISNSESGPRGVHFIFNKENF
Sequence of NADPH oxidase 4 (Homo sapiens) (Q9NPH5 whole entry, looked up): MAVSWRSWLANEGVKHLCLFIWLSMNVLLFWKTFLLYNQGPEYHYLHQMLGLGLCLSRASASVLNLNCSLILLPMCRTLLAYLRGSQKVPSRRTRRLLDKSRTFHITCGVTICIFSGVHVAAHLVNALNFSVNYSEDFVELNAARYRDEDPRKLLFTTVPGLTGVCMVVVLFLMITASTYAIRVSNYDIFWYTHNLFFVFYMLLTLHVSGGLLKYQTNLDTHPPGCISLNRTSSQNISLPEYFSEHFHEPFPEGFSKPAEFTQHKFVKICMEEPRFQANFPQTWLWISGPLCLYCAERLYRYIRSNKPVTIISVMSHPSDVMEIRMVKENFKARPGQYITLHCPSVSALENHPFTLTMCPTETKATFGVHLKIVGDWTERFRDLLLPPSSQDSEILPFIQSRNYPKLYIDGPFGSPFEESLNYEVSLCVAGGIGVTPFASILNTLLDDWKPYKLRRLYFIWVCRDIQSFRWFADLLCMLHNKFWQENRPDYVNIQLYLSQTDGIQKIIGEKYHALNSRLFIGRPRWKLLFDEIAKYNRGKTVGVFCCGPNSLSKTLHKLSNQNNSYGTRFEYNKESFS

| Compound | z-score [1] | composite z-score [2] | z-score [3] | z-score [4] | z-score [5] | z-score [6] | z-score [7] | z-score [8] | z-score [9] | z-score [10] |
| --- | --- | --- | --- | --- | --- | --- | --- | --- | --- | --- |
| O=C1C2C=CC(C(O)c3ccc(B(O)O)cc3)N(Nc3ccccc3)C2C(=O)N1c1ccccc1 (stereo not given) | -1.52 (inactive) | 0.0315 | 1.07 (inactive) | -0.447 (inactive) | 0.977 (inactive) | -0.447 (inactive) | 0.64 | -3.57 (inactive) | -5.02 (inactive) | -7.63 |
| COc1ccc(C(O)C2C=CC3C(=O)NC(=O)C3N2Nc2ccccn2)cc1OCc1ccccc1 (stereo not given) | -0.325 (inactive) | -0.106 | 1.68 (inactive) | 0.396 (inactive) | 0.479 (inactive) | 1.04 (inactive) | -0.432 | -1.49 (inactive) | -3.05 (inactive) | -2.03 |
| CN1C(=O)C2C=CC(C(O)c3ccccn3)N(Nc3ccccc3)C2C1=O (stereo not given) | -0.434 (inactive) | -0.093 | 0.844 (inactive) | 1.09 (inactive) | -0.197 (inactive) | 1.12 (inactive) | -0.669 | -1.35 (inactive) | -4.52 (inactive) | -2.9 |
| CN(C)CCCNC(=O)[C@@]1(Cc2ccccc2I)c2ccccc2C(=O)N(Cc2ccccc2C(F)(F)F)[C@H]1c1ccc(CO)cc1 | -2.14 (inactive) | -0.0536 | 11.8 (active) | 1.49 (inactive) | -0.231 (inactive) | 0.649 (inactive) | -0.349 | -10 (active) | -4.55 (inactive) | -4.63 |
| CCOC(=O)C[C@H]1[C@H](OC(=O)Cc2ccc3c(c2)OCO3)[C@@H](NC(=O)C2CCCCC2)c2cc(OCCCO)ccc2N1C(=O)Cc1ccc(OC)cc1 | 2.31 (inactive) | 0.405 | 5.77 (inactive) | -0.54 (inactive) | -1.21 (inactive) | -0.911 (inactive) | 1.97 | -0.00495 (inactive) | 1.07 (inactive) | 0.297 |
| CC(C)CNC(=O)[C@@]1(c2ccc([N+](=O)[O-])cc2)CC(=O)N(CC23CC4CC(CC(C4)C2)C3)[C@@H]1c1ccc(CO)cc1I | -0.998 (inactive) | -0.0114 | 17.2 (active) | 3.11 (inactive) | 2.73 (inactive) | 1.41 (inactive) | -0.472 | 2 (inactive) | -1.12 (inactive) | 1.75 |
| COCCCNC(=O)[C@@]1(C)c2ccccc2C(=O)N(Cc2cc(C(F)(F)F)cc(C(F)(F)F)c2)[C@H]1c1ccc(CO)cc1 | 0.811 (inactive) | -0.0969 | 3.5 (inactive) | -0.185 (inactive) | -0.583 (inactive) | 0.472 (inactive) | -0.434 | -1.09 (inactive) | -0.274 (inactive) | -0.706 |
| COc1c(C)cc(-c2cc3c(c(-c4ccc(Oc5ccccc5)cc4)n2)[Si](C(C)C)(C(C)C)OC3)cc1C | -1.42 (inactive) | 0.13 | 0.219 (inactive) | 0.603 (inactive) | 0.392 (inactive) | 0.63 (inactive) | -0.817 | -0.445 (inactive) | 0.722 (inactive) | -0.958 |
| COCC(=C=CC[C@H](O)c1ccc(OCCO)cc1)C[C@H](O)c1cc(Cl)cc(Cl)c1O | 1.37 (inactive) | 0.155 | 10.3 (active) | 2.44 (inactive) | -2.64 (inactive) | -0.162 (inactive) | 0.175 | -2.99 (inactive) | -1.12 (inactive) | -3.26 |
| COc1ccc([Si](C)(C)[C@H]2[C@H](CCn3cc([C@H](O)c4ccccc4)nn3)O[C@@]3(C(=O)N(Cc4cccc(N5CCC5=O)c4)c4ccccc43)[C@@H]2C)cc1 | 2.02 (inactive) | 0.167 | 9.44 (active) | 0.475 (inactive) | -0.272 (inactive) | -0.87 (inactive) | 1.77 | 0.0292 (inactive) | 1.09 (inactive) | 2.04 |
| COC(=O)[C@@]1(Cc2ccccc2N=[N+]=[N-])COC(c2ccc(OCCCO)cc2)=N1 | -1.01 (inactive) | 0.933 | 24.3 (active) | 8.54 (active) | 3.35 (inactive) | 1.03 (inactive) | -0.317 | -1.38 (inactive) | -0.156 (inactive) | -1.63 |
| C=C(COC)C(=O)CC[C@H](OC(C)=O)c1cccc(OCCO)c1 | 0.527 (inactive) | -0.393 | 4.14 (inactive) | -1.22 (inactive) | 1.88 (inactive) | -1.48 (inactive) | 2.19 | -1.66 (inactive) | -0.724 (inactive) | -1.46 |
| Cc1ccccc1C(O)C1C=CC2C(=O)N(C)C(=O)C2N1N1CCCCC1 (stereo not given) | -1.52 (inactive) | 0.563 | 0.234 (inactive) | 0.479 (inactive) | 0.126 (inactive) | 1.02 (inactive) | -0.467 | -0.182 (inactive) | 0.0457 (inactive) | -1.46 |
| CCCCCCCCCCC(O)C1C=CC2C(=O)N(Cc3ccccc3)C(=O)C2N1n1cnnc1 (stereo not given) | -1.55 (inactive) | 0.918 | 1.32 (inactive) | -0.595 (inactive) | 1.6 (inactive) | -2.48 (inactive) | 1.19 | -2.6 (inactive) | -1.1 (inactive) | -4.63 |
